From PubChem BioAssay (NCI) come the findings set out here.

About 79,000 compounds went through this panel and 15% of them were active in at least one assay; those are over-represented in the sample as a whole. Active and inactive are the calls of the source. No stated cut-off is given here; in the data, active means growth inhibition above about 70%; inactive means the rest.

A short description of this test: NCI Yeast Anticancer Drug Screen. Data for the mlh1 rad18 strain (AID 175). As to conditions: S. cerevisiae mlh1 rad18 strain growth inhibition; at 50.0 µM; hits give high values. The method, boiled down: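 Growth inhibition of the yeast strain was measured after compound exposure and expressed relative to vehicle-treated controls. The strain carries defined defects in DNA damage repair.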
Take `Nc1cccnc1`: the growth inhibition is -5.65% (inactive). With `CCC1C2Cc3ccc(O)cc3C1(CC)CCN2C` (centres undefined) the figure was -13.2% (inactive); with `CC(=O)Nc1cc(Cl)c([N+](=O)[O-])cc1C`, 11.6% (inactive). With `O=[As](c1ccccc1)(c1ccccc1)c1ccc(Br)cc1`, the growth inhibition was 4.7% (inactive).

With `CCC(CCl)NC(CC(C)C)CC(C)C` (centres undefined), the growth inhibition is -10.8% (inactive).

Regarding `NC(=O)C[CH2][Sn]([Cl])([Cl])[CH2]CC(N)=O`, the growth inhibition is -7% (inactive). As to `O=C(CCSCCC(=O)N/N=C/c1ccc(N(CCCl)CCCl)cc1)N/N=C\c1ccc(N(CCCl)CCCl)cc1`, the growth inhibition was 16.6% (inactive). Next, `OCCN=Cc1c[nH]c2ccccc12`: -13.9% (inactive); `COc1ccc(CCN)c(OC)c1`: -35.1% (inactive); `NP(=O)(Oc1cccc2c(OP(N)(=O)N(CCCl)CCCl)cccc12)N(CCCl)CCCl` (centres undefined): 16.9% (inactive). Next, `CCCC[C@@H]1CCN2C[C@@H](O)[C@@H](O)[C@@H]2[C@H]1O`: -12.9% (inactive); `Nc1ccc(C(=O)O)c([As](O)O)c1`: 0.65% (inactive).

Consider `c1cc(C2N3CCCN2CC3)ccn1` (centres undefined), for which the growth inhibition is -15.2% (inactive). For `CCN(CC)C(=S)Cl`, the growth inhibition is -24.5% (inactive).

With `COC(=O)C1c2cc(OC)c(OC)cc2C(=O)N2CCc3cc4c(cc3C12)OCO4` (centres undefined), the growth inhibition is 9.2% (inactive).

On to `ClCCN(CCCl)c1ccc2c(c1)Cc1cc(Br)ccc1-2`, for which the growth inhibition was 6.9% (inactive).

For `COc1cccc2c1C(=O)c1c(O)c3c(c(O)c1C2=O)C[C@@](O)(C(=O)CO)C[C@@H]3OC1CC(N2CCOCC2C#N)C(O)C(C)O1` (some centres undefined), the growth inhibition was 91% (active). In the case of `CCC(=O)[O-].CCC(=O)[O-].N.N.N.N.[Co+3].[O-][Cl+3]([O-])([O-])[O-]`, the growth inhibition is -12.2% (inactive).

With `O=C(Cl)c1ccc[nH]1`, the growth inhibition was -0.15% (inactive). Turning to `COc1ccc(C(=O)/C=C/c2ccccc2)cc1`, the growth inhibition is 19.4% (inactive).

For `CN1CN(c2ccccc2)C2(CCN(CCCCCCF)CC2)C1=O`, the growth inhibition is 16.4% (inactive).

For the compound `CC(=O)OC1CCC2(C)C(CCC3C2CCC2(C)C(c4ccc(=O)oc4)C(OC(C)=O)CC32O)C1` (centres undefined), the growth inhibition was -0.5% (inactive).

`ClCCN(CCCl)c1ncnc2c1ncn2Cc1ccccc1`: the growth inhibition was -0.4% (inactive). Regarding `OC1(c2ccccc2)C2CCN(CC2)C1CN1CCOCC1` (centres undefined), the growth inhibition is 7.95% (inactive). Regarding `Fc1ccc(N=C=S)cc1`, the growth inhibition was 2.2% (inactive). Turning to `CCC[CH2][Sn]([CH2]CCC)([CH2]CCC)[CH2]CCNCCCN(C)C`, the growth inhibition is 99.2% (active). Next, `CCC(Cl)COP(=O)(OCC(Cl)CC)C(CC)OP(=S)(OCC(Cl)CC)OCC(Cl)CC` (centres undefined): 20.9% (inactive); `NP(=O)(OCCC(OCc1ccccc1)OCc1ccccc1)N(CCCl)CCCl` (centres undefined): 31.8% (inactive). For `C[Si](C)(C)CN(N=O)C(N)=O`, the growth inhibition is 9.45% (inactive). Next, `Cc1cc(C(C)(C)C)ccc1O`: 22% (inactive); `Cc1ncc(CNC(=O)N(CCCl)N=O)c(N)n1`: 32.1% (inactive).

For `COc1ccc(Oc2cc3c(cc2OC)CCN(C)C3)cc1`, the growth inhibition is -6.6% (inactive). In the case of `O=C(C[n+]1ccccc1)C1CCCC2CC3CCCCC3CC21` (centres undefined), the growth inhibition was 37.6% (inactive). Take `CC(=O)[CH-]C(C)=O.CC(=O)[CH-]C(C)=O.CC(=O)[CH-]C(C)=O.[Cl-].[Hf+4]`: the growth inhibition was -6.35% (inactive). For the compound `O=C(NCC(O)CO)c1c([N+](=O)[O-])ccc(N(CCCl)CCCl)c1[N+](=O)[O-]` (centres undefined), the growth inhibition is 21% (inactive). On to `N=C(N)n1cc(/C=N/N=C(N)N)cn1`, for which the growth inhibition was 5.8% (inactive).

Regarding `CCCCC(C(=O)NN)P(=O)(OCC)OCC` (centres undefined), the growth inhibition was 0.95% (inactive).

With `OCCSCSCCO`, the growth inhibition was 0.8% (inactive). Regarding `CCC[P+](CCC)(CCC)CCCCCCCCCC[P+](CCC)(CCC)CCC`, the growth inhibition is -0.5% (inactive).
